Values joined by “and” are separate entries in the source; they are usually repeats but may differ in a detail not shown here. Equal entries are not always repeated. Results filed as inconclusive are left out. Where a call stands in place of a potency, no number is given. A number with no mark means an inactive call. Active and inactive are the calls of the source. Calls come from the whole dose curve; as a rule, active = well fitted curve in the direction sought with a large enough effect; inconclusive = small, poorly fitted or top-dose-only effect, or another doubt; inactive = no such curve, though single readings can be large; an effect the other way counts as inactive or inconclusive.
Legend:
[1] = Quantitative highthroughput screen to assess conditional lethalithy of NOMO1 cells grown in RPMI1640 with untreated serum (RPMI+s) (AID 1963876); note: nearly all actives have a fitted effect of over 35% in size; note: potency is the fitted concentration of half-maximal effect
How it was run: (§1)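 Each medium arm—HPLM with 10% dialyzed FBS, or RPMI1640 with 5 mM glucose and 10% untreated or dialyzed FBS—was screened against an 11-point, 3-fold compound titration for 48 h at 37 °C, with CellTiter-Glo luminescence as endpoint.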

[2] = Quantitative highthroughput screen to assess conditional lethalithy of NOMO1 cells grown in RPMI1640 with dialyzed fetal bovine serum (RPMI+ds) (AID 1963877); note: nearly all actives have a fitted effect of over 30% in size; note: potency is the fitted concentration of half-maximal effect; for viability: series mostly up to about 46 µM
How it was run: as §1

[3] = Quantitative highthroughput screen to assess conditional lethalithy of P12 Ichikawa cells grown in Human Plasma-Like Medium with dialyzed fetal bovine serum (HPLM+ds) (AID 1963879); details: Potency: viability; note: nearly all actives have a fitted effect of over 35% in size; note: potency is the fitted concentration of half-maximal effect; for viability: series mostly up to about 46 µM
How it was run: as §1

[4] = Quantitative highthroughput screen to assess conditional lethalithy of P12 Ichikawa cells grown in RPMI1640 with dialyzed fetal bovine serum (RPMI+ds) (AID 1963880); details: Potency: P12-Ichikawa viability; note: nearly all actives have a fitted effect of over 35% in size; note: potency is the fitted concentration of half-maximal effect
How it was run: as §1

[5] = Quantitative highthroughput screen to assess conditional lethalithy of P12 Ichikawa cells grown in RPMI1640 with untreated serum (RPMI+s) (AID 1963881); details: Potency: viability; note: nearly all actives have a fitted effect of over 35% in size; note: potency is the fitted concentration of half-maximal effect; for viability: series mostly up to about 46 µM
How it was run: as §1

[6] = Quantitative highthroughput screen to assess conditional lethalithy of SEM cells grown in Human Plasma-Like Medium with dialyzed fetal bovine serum (HPLM+ds) (AID 1963882); note: nearly all actives have a fitted effect of over 35% in size; note: potency is the fitted concentration of half-maximal effect; for viability: series mostly up to about 46 µM
How it was run: as §1

[7] = Quantitative highthroughput screen to assess conditional lethalithy of SEM cells grown in RPMI1640 with unreated serum (RPMI+s) (AID 1963883); note: nearly all actives have a fitted effect of over 35% in size; note: potency is the fitted concentration of half-maximal effect
How it was run: as §1

[8] = Quantitative highthroughput screen to assess conditional lethalithy of SEM cells grown in RPMI1640 with dialyzed fetal bovine serum (RPMI+ds) (AID 1963884); note: nearly all actives have a fitted effect of over 35% in size; note: potency is the fitted concentration of half-maximal effect; for viability: series mostly up to about 46 µM
How it was run: as §1

[9] = Cellular viability qHTS for adrenocortical cancer (ACC) cell line SW-13 (AID 1963989); details: SW-13 ACC cells viability, CellTiter-Glo, 48 h; activity (max response): stronger effect = lower value;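 note: cells grown in serum-free medium with ITS supplement; nearly all actives have a fitted effect of over 65% in size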
How it was run: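 IC50 and maximal-response values come from four-parameter logistic fits of titration data. SW-13 cells in serum-free medium received compounds (up to 46 uM final) for 48 h before CellTiter-Glo luminescence.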

[10] = Cellular viability qHTS for adrenocortical cancer (ACC) cell line NCI-H295R (AID 1963990); note: nearly all actives have a fitted effect of over 60% in size; note: potency is the fitted concentration of half-maximal effect
How it was run: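 Adrenocortical carcinoma cells, suspended at 300 000 cells/mL in serum-free DMEM plus ITS, rested overnight before pin transfer of compound. After two days' incubation, ATP-dependent luminescence was recorded and curve-fitted.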

[11] = Quantitative highthroughput screen to assess conditional lethalithy of NOMO1 cells grown in Human Plasma-Like Medium with dialyzed fetal bovine serum (HPLM+ds) (AID 1963878); note: nearly all actives have a fitted effect of over 35% in size; note: potency is the fitted concentration of half-maximal effect
How it was run: as §1

| Compound | Potency [1] | Potency [2] | Potency [3] | Potency [4] | Potency [5] | Potency [6] | Potency [7] | Potency [8] | activity (max response) [9] | Potency [10] | Potency [11] |
| --- | --- | --- | --- | --- | --- | --- | --- | --- | --- | --- | --- |
| CC(C)(C)COc1ccc(-n2cc(C(=O)O)cn2)cc1C#N | inactive | inactive | inactive | inactive | inactive | inactive | inactive | inactive | 0.955% | inactive | – |
| CC[C@H]1CN2CCc3cc(OC)c(OC)cc3[C@H]2C[C@@H]1C[C@@H]1NCCc2cc(OC)c(OC)cc21 | 0.469 µM (active) | 0.469 µM (active) | 0.209 µM (active) | 0.418 µM (active) | 0.235 µM (active) | 0.166 µM (active) | 0.235 µM (active) | – | – | – | – |
| CCOc1cc2ncc(C#N)c(Nc3ccc(OCc4ccccn4)c(Cl)c3)c2cc1NC(=O)C=CCN(C)C | 0.526 µM (active) | 0.935 µM (active) | 0.59 µM (active) | 1.05 µM (active) | 1.05 µM (active) | 0.332 µM (active) | 0.148 µM (active) | 0.296 µM (active) | – | – | – |
| COc1ccc(Nc2nccc(NCCO)n2)cc1 | inactive | inactive | inactive | inactive | inactive | inactive | inactive | inactive | 5.92% | – | – |
| COc1ccc2nc(S(=O)Cc3ncc(C)c(OC)c3C)[nH]c2c1 (centres undefined) | inactive | inactive | inactive | inactive | inactive | inactive | – | inactive | -12.3% | inactive | – |
| COC1=C2C[C@@H](C)C[C@H](OC)[C@@H](O)[C@@H](C)C=C(C)[C@H](OC(N)=O)[C@@H](OC)C=CC=C(C)C(=O)NC(=CC1=O)C2=O | 23.5 µM (active) | 20.9 µM (active) | – | – | – | 8.33 µM (active) | 8.33 µM (active) | 7.43 µM (active) | – | – | 18.7 µM (active) |
| CC1(O)CC(c2nc(-c3ccc4ccc(-c5ccccc5)nc4c3)c3c(N)nccn23)C1 (centres undefined) | 3.72 µM (active) | 3.72 µM (active) | 7.43 µM (active) | 5.9 µM (active) | 4.69 µM (active) | 2.35 µM (active) | 1.18 µM (active) | 2.35 µM (active) | – | – | – |
| CCCCCCOC(=O)N=C(N)c1ccc(NCc2nc3cc(C(=O)N(CCC(=O)OCC)c4ccccn4)ccc3n2C)cc1 | 26.4 µM (active) | 26.4 µM (active) | – | – | – | inactive | inactive | inactive | – | – | 20.9 µM (active) |
| O=C(CS(=O)Cc1ccco1)NCC=CCOc1cc(CN2CCCCC2)ccn1 (centres undefined) | inactive | inactive | inactive | inactive | inactive | inactive | inactive | inactive | – | – | – |
| N#CC(=C1Nc2ccccc2S1)c1ccnc(OCc2ccc(CN3CCOCC3)cc2)n1 | 8.33 µM (active) | 8.33 µM (active) | – | – | – | inactive | inactive | inactive | – | – | 6.62 µM (active) |
| CC1(C)[C@H]2CC[C@]3(C)[C@@H](C(=O)C=C4[C@@H]5C[C@@](C)(C(=O)O)CC[C@]5(C)CC[C@]43C)[C@@]2(C)CC[C@@H]1O | inactive | inactive | inactive | inactive | inactive | inactive | inactive | inactive | – | – | – |
| O=C1c2ccccc2-c2n[nH]c3cccc1c23 | 14.8 µM (active) | 23.5 µM (active) | 14.8 µM (active) | 16.6 µM (active) | 16.6 µM (active) | – | – | – | -13.1% | – | – |
| O=c1c(-c2ccc(O)cc2)coc2cc(O[C@@H]3O[C@H](CO)[C@H](O)[C@H](O)[C@H]3O)ccc12 | inactive | inactive | inactive | inactive | inactive | 14.8 µM (active) | – | – | – | – | – |
| CCCCC(=O)O[C@]1(C(=O)CO)[C@@H](C)C[C@H]2[C@@H]3CCC4=CC(=O)C=C[C@]4(C)[C@@]3(F)[C@@H](O)C[C@@]21C | inactive | inactive | – | – | – | – | – | – | -3.35% and -9.39% | inactive | inactive |
| O=S(=O)(NCCNCC=Cc1ccc(Br)cc1)c1cccc2cnccc12 | inactive | inactive | inactive | inactive | inactive | – | – | – | – | – | – |
| CNC(=O)c1cc(COc2nnc(Nc3ccc(Cl)cc3)c3ccoc23)ccn1 | inactive | inactive | inactive | inactive | inactive | 16.6 µM (active) | – | – | – | 12.6 µM (active) | – |
| CC(C)(O)CCc1ccc(OCc2cc(-c3cccc(OC(F)F)c3)c3ncccc3c2)cc1 | inactive | inactive | inactive | inactive | inactive | inactive | inactive | inactive | – | 25.1 µM (active) | – |
| OC(CN1CCN(c2cccc(Cl)c2)CC1)C(c1ccccc1)c1ccccc1 (centres undefined) | 0.935 µM (active) | 1.05 µM (active) | 0.132 µM (active) | 0.743 µM (active) | 0.935 µM (active) | 0.833 µM (active) | 0.148 µM (active) | 0.166 µM (active) | – | – | – |
| COc1ccc2c3c1OC1C[C@@H](O)C=C[C@@]31CCN(C)C2 (some centres undefined) | inactive | inactive | inactive | inactive | inactive | inactive | inactive | inactive | – | – | – |
